Results taken from the supplement of paper PMC10849652.
About 7,900 targets were measured; listed, in parts, are those with a hit and a random draw of the rest. About 0.6% of all pairs of compound and target were hits.

Columns and labels:
Test in all cases: log2 fold change, soluble protein after heating vs DMSO (PISA); higher = thermal stabilisation; K562 cells, 10 uM, 30 min; active = over 0.2 and 3.5 SD of the protein, either way, in both replicates (recomputed)
[1] = compound: CC1=C(C=C(C=C1)NC(=O)C2=CC(=CC=C2)C(C)(C)C#N)NC3=CC4=C(C=C3)N=CN(C4=O)C
Outline: (§1)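 K562 cells at 2×10^6 cells/mL were exposed to 10 μM compound for 30 min, then aliquots were heated for 3 min across 48°C-58°C, pooled, and extracted in PBS containing 0.5% NP-40 at 4°C. The supernatant after 21,000xg for 90 min was taken as soluble protein and measured by TMTpro 16plex LC-MS/MS with channel sums equalised. Thermal stability is reported relative to control samples, with values from duplicates. Fold changes are given on a log2 scale.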

[2] = compound: CC1=C(C=C(C=C1)NC(=O)C2=CC(=CC=C2)N(C)C)NC(=O)C3=CC=C(C=C3)O
Outline: as §1

[3] = compound: CC1=CC=C(C=C1)SC2=C3C=C(SC3=CN=C2)C(=O)N
Outline: as §1

Nexturastat A = compound: CCCCN(Cc1ccc(C(=O)NO)cc1)C(=O)Nc1ccccc1 [Nexturastat A]
Outline: as §1

vemurafenib = compound: CCCS(=O)(=O)Nc1ccc(F)c(C(=O)c2c[nH]c3ncc(-c4ccc(Cl)cc4)cc23)c1F [vemurafenib]
Outline: as §1

[4] = compound: CCCS(=O)(=O)Nc1ccc(F)c(C(=O)c2c[nH]c3ncc(Cl)cc23)c1F
Outline: as §1

barasertib = compound: CCN(CCCOc1ccc2c(Nc3cc(CC(=O)Nc4cccc(F)c4)[nH]n3)ncnc2c1)CCOP(=O)(O)O [barasertib]
Outline: as §1

[5] = compound: CC[C@@H]1C(=O)N(C)c2cnc(Nc3ccc(C(=O)NC4CCN(C)CC4)cc3OC)nc2N1C1CCCC1
Outline: as §1

volasertib = compound: CC[C@@H]1C(=O)N(C)c2cnc(Nc3ccc(C(=O)N[C@H]4CC[C@H](N5CCN(CC6CC6)CC5)CC4)cc3OC)nc2N1C(C)C [volasertib]
Outline: as §1

epoxomicin = compound: CC[C@H](C)[C@@H](C(=O)N[C@@H]([C@@H](C)O)C(=O)N[C@@H](CC(C)C)C(=O)[C@]1(CO1)C)NC(=O)[C@H]([C@@H](C)CC)N(C)C(=O)C [epoxomicin]
Outline: as §1

[6] = compound: CCn1cc(-c2ccnc3[nH]c(-c4cccc(CN(C)C)c4)cc23)c(-c2ccc(NC(=O)N(C)C)cc2)n1
Outline: as §1

[7] = compound: CN(C)CC(=O)Nc1ccc2[nH]c(=O)c3ccccc3c2c1
Outline: as §1

rosiglitazone = compound: CN(CCOC1=CC=C(C=C1)C[C@H]2C(=O)NC(=O)S2)C3=CC=CC=N3 (racemic) [rosiglitazone]
Outline: as §1

[8] = compound: CN1C2=C(C3=C1C(=O)N(N=C3)CC4=CC(=CC=C4)N)SC(=C2)S(=O)C
Outline: as §1

[9] = compound: CN1CCC(CNc2ccc3ncc(-c4cccc(OC(F)(F)F)c4)n3n2)CC1
Outline: as §1

[10] = compound: CC1=NC(=CC=C1)C2=C(N=C(N2)C(C)(C)C)C3=CC4=NC=CN=C4C=C3
Outline: as §1

[11] = compound: CCCc1cc(C)[nH]c(=O)c1CNC(=O)c1cc(-c2ccnc(N3CCN(C)CC3)c2)cc2c1cnn2C(C)C
Outline: as §1

givinostat = compound: CCN(CC)Cc1ccc2cc(COC(=O)Nc3ccc(C(=O)NO)cc3)ccc2c1 [givinostat]
Outline: as §1

[12] = compound: CCn1c(C(=O)N(C2CC2)C2CC2)cc2c3c(ncn3C)c(Nc3cc(C)n(C)n3)nc21
Outline: as §1

[13] = compound: CC[C@H](C)N1C=C(C2=C(C=C(C=C21)C3=CN=C(C=C3)N4CCNCC4)C(=O)NCC5=C(C=C(NC5=O)C)C)C
Outline: as §1

Measured: log2 fold change

UBXN8 (UniProt O00124)
inactive: [1] -0.029 | [2] 0.169 | [3] 0.023 | Nexturastat A 0.334 | vemurafenib 0.089 | [4] -0.024 | barasertib -0.218 | [5] 0.081 | volasertib -0.179 | epoxomicin 0.073 | [6] -0.039 | [7] -0.051 | rosiglitazone 0.259 | [8] 0.147 | [9] -0.297

TSC2 (UniProt P49815)
Chain of UniProt P49815 (P49815 whole entry, looked up): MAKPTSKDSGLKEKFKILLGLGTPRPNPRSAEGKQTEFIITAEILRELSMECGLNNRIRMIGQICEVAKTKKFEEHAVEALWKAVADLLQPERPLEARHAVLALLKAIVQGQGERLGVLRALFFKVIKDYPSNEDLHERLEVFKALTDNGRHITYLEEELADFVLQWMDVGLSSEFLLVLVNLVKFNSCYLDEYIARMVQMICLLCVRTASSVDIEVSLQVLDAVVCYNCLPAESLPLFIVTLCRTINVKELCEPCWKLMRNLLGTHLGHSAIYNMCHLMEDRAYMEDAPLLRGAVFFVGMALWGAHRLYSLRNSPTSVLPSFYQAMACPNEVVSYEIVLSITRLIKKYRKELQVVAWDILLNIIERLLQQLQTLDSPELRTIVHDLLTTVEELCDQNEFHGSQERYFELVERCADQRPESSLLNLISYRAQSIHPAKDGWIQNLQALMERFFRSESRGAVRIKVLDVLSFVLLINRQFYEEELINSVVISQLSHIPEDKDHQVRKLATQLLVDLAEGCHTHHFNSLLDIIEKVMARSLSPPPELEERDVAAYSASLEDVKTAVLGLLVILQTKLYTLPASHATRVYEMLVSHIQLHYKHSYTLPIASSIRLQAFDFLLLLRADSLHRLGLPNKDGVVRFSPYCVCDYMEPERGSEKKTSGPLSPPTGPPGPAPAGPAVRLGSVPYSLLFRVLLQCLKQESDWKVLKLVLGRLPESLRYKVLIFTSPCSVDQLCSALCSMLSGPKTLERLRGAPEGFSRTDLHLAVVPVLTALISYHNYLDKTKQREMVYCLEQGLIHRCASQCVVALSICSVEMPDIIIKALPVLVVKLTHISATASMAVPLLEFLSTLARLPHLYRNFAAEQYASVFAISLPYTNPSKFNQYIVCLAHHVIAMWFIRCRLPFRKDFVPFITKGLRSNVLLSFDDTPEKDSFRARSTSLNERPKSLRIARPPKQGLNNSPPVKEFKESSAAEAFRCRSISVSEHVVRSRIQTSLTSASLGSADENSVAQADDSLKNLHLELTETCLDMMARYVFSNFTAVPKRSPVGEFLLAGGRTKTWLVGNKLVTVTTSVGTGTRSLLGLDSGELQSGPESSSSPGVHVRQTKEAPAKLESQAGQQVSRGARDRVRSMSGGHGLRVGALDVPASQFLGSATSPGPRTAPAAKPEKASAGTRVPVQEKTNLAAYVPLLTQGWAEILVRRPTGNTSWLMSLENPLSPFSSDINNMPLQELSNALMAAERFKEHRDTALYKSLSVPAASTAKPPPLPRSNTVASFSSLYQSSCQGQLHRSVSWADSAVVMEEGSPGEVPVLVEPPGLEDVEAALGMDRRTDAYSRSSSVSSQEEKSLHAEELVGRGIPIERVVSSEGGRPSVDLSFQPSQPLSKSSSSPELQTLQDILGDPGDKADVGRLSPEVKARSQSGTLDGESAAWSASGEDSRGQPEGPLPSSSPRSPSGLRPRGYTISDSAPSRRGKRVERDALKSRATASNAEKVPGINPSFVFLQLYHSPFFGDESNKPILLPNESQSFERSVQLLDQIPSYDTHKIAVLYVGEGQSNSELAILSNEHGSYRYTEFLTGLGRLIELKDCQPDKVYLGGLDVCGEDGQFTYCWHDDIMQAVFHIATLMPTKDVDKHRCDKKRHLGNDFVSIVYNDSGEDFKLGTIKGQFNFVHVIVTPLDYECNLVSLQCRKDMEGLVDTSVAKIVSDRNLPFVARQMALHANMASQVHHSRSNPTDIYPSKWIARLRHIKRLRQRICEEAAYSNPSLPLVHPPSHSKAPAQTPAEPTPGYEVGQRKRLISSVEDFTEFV
inactive: [1] -0.09 | [2] 0.004 | [3] -0.076 | [10] -0.139 | Nexturastat A 0.173 | [4] 0.098 | [11] -0.036 | givinostat -0.043 | barasertib -0.015 | [5] -0.062 | volasertib -0.23 | epoxomicin -0.01 | [12] -0.295 | [6] 0.016 | rosiglitazone -0.052 | [9] -0.041

UFM1 (UniProt P61960)
inactive: [1] 0.031 | [2] -0.046 | [3] 0.06 | [10] 0.183 | Nexturastat A -0.04 | vemurafenib 0.07 | [4] 0.041 | [11] -0.083 | givinostat 0.087 | barasertib -0.014 | [5] 0.025 | volasertib -0.13 | [13] -0.092 | epoxomicin 0.023 | [12] -0.026 | [7] 0.043 | rosiglitazone 0.029 | [8] -0.062

TSPAN13 (UniProt O95857)
Chain of UniProt O95857 (O95857 whole entry, looked up): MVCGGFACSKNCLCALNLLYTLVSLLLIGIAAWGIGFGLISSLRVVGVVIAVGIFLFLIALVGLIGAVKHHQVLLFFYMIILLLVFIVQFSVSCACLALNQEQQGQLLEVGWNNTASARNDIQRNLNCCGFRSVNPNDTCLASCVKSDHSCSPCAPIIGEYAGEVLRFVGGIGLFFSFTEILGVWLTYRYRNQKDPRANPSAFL
active: [7] 0.512
inactive: [1] 0.111 | [2] -0.078 | [3] 0.161 | Nexturastat A -0.061 | vemurafenib 0.103 | [4] -0.08 | [11] -0.113 | givinostat -0.063 | barasertib -0.041 | volasertib 0.098 | [13] -0.083 | epoxomicin -0.148 | [12] 0.097 | [6] -0.098 | rosiglitazone 0 | [8] -0.036 | [9] -0.003

TMEM9B (UniProt Q9NQ34)
inactive: [1] -0.068 | [2] 0.042 | [3] 0.105 | [10] 0.01 | Nexturastat A -0.055 | vemurafenib 0.013 | [4] 0.064 | [11] 0.006 | givinostat -0.023 | barasertib -0.015 | [5] 0.035 | volasertib -0.192 | [13] -0.011 | epoxomicin 0.109 | [12] 0.035 | [6] 0.049 | [7] -0.023 | rosiglitazone 0.037 | [9] -0.054

UTP3 (UniProt Q9NQZ2)
inactive: [1] -0.016 | [2] 0.008 | [3] -0.094 | [10] -0.048 | Nexturastat A 0.308 | vemurafenib 0.004 | [4] 0.022 | [11] 0.101 | givinostat 0.075 | barasertib -0.08 | [5] 0.067 | volasertib -0.012 | epoxomicin -0.376 | [12] -0.007 | [6] 0.236 | [7] -0.052 | rosiglitazone -0.41 | [8] 0.165 | [9] 0.092

UBIAD1 (UniProt Q9Y5Z9)
inactive: [1] -0.03 | [2] 0.059 | [3] 0.004 | [10] 0.015 | vemurafenib 0.07 | [4] 0.093 | [11] 0.023 | givinostat 0.043 | barasertib 0.023 | [5] -0.008 | volasertib -0.065 | [13] -0.014 | [12] -0.009 | [6] 0.027 | [7] -0.011 | rosiglitazone 0.044 | [8] -0.094 | [9] -0.041

WEE1 (UniProt P30291)
Chain of UniProt P30291 (P30291 whole entry, looked up): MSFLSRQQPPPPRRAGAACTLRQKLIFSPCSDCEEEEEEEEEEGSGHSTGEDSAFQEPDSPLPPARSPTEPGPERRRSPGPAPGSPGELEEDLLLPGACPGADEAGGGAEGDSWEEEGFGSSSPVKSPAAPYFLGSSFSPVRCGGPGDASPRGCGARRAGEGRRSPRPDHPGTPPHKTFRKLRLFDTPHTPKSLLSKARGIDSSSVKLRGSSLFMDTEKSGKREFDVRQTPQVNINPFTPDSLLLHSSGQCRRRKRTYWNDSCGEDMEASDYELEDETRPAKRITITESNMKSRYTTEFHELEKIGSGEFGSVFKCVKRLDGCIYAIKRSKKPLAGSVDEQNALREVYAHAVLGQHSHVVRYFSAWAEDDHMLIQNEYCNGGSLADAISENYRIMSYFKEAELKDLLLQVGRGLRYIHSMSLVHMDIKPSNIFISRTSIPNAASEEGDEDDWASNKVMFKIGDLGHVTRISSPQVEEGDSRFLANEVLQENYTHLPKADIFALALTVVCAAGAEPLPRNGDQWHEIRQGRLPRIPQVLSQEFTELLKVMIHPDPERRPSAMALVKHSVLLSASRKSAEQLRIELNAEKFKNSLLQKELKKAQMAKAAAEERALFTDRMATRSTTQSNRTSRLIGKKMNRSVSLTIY
inactive: [1] -0.037 | [2] 0.02 | [3] -0.304 | [10] -0.046 | Nexturastat A 0.322 | vemurafenib 0 | [4] 0 | [11] -0.137 | givinostat 0.037 | barasertib -0.005 | volasertib 0.07 | [13] -0.028 | epoxomicin 0.203 | [12] 0.003 | [6] -0.209 | [7] -0.103 | rosiglitazone 0.072 | [8] 0.046 | [9] 0.195

UBE3B (UniProt Q7Z3V4)
Chain of UniProt Q7Z3V4 (Q7Z3V4 whole entry, looked up): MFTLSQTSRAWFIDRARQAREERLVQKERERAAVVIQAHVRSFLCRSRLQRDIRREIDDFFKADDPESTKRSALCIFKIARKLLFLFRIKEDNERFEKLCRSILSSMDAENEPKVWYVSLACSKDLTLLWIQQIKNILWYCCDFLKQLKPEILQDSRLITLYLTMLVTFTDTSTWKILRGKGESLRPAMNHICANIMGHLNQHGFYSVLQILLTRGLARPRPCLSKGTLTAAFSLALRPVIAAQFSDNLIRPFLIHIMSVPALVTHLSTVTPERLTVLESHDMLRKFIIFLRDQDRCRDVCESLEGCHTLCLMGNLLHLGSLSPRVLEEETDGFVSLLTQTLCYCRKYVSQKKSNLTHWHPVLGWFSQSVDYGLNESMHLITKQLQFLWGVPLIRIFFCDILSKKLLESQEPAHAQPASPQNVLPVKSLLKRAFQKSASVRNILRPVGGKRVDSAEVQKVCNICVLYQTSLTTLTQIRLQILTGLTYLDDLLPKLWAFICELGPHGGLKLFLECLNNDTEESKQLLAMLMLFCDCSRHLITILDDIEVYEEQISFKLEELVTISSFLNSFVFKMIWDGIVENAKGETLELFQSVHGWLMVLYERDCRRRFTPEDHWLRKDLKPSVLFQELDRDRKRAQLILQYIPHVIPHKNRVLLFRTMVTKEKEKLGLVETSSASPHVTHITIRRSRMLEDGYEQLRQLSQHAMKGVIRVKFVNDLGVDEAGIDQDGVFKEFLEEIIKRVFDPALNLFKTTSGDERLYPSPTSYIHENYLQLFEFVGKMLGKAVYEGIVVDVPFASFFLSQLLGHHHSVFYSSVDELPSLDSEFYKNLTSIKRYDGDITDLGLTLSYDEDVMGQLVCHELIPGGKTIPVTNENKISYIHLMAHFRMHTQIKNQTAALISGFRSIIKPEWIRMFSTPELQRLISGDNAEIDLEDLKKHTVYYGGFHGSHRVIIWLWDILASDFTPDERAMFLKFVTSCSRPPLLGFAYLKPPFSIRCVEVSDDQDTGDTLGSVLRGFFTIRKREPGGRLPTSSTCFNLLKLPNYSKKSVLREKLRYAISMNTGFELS
inactive: [1] 0.142 | [2] 0.086 | [3] -0.03 | [10] 0.007 | Nexturastat A 0.014 | [4] -0.099 | barasertib -0.057 | [13] 0.088 | epoxomicin -0.023 | rosiglitazone 0.179 | [8] -0.007
active: volasertib -0.554

WDR37 isoform 2 (UniProt Q9Y2I8)
inactive: [1] 0.013 | [2] 0.068 | [3] -0.019 | [10] -0.138 | Nexturastat A 0.039 | vemurafenib 0.01 | [4] 0.012 | [11] 0.028 | givinostat -0.018 | barasertib 0.04 | [5] 0.078 | volasertib -0.022 | [13] -0.005 | epoxomicin -0.049 | [12] 0.007 | [6] -0.049 | [7] -0.004 | rosiglitazone 0.078 | [8] 0.246 | [9] -0.005

VKORC1 (UniProt Q9BQB6)
Chain of UniProt Q9BQB6 (Q9BQB6 whole entry, looked up): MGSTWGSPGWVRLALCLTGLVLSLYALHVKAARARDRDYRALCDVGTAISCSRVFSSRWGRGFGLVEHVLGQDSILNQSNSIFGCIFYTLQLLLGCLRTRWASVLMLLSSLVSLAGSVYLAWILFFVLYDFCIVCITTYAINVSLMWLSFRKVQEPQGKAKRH
active: [10] -0.325
inactive: [1] 0.064 | [2] -0.04 | [3] 0.001 | vemurafenib -0.023 | [4] 0.117 | [11] -0.017 | givinostat -0.006 | barasertib 0.048 | [5] -0.006 | volasertib -0.079 | [13] -0.088 | [12] -0.078 | [6] 0.008 | [7] 0.072 | rosiglitazone 0.033 | [8] 0.03 | [9] -0.09

TOMM20 (UniProt Q15388)
Chain of UniProt Q15388 (Q15388 whole entry, looked up): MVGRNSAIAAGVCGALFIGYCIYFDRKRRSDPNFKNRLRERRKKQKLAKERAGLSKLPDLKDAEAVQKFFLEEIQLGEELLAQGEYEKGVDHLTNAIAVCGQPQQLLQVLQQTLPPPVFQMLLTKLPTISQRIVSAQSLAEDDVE
inactive: [1] 0.058 | [2] 0.044 | [3] 0.04 | [10] -0.019 | Nexturastat A 0.019 | vemurafenib -0.024 | [4] 0.092 | [11] 0.026 | givinostat 0.011 | barasertib 0.021 | [5] -0.135 | volasertib -0.075 | [13] -0.068 | epoxomicin -0.089 | [12] 0.078 | [6] -0.017 | [7] -0.005 | rosiglitazone -0.022 | [8] -0.033
active: [9] -0.271

TRIM23 (UniProt P36406)
inactive: [1] -0.025 | [2] -0.008 | [10] 0.036 | vemurafenib -0.022 | [11] 0.055 | givinostat 0.027 | barasertib 0.021 | [5] 0.013 | [13] 0.049 | [12] -0.059 | [6] -0.089 | [7] 0.025 | rosiglitazone -0.231 | [8] -0.116 | [9] -0.228

TMEM164 (UniProt Q5U3C3)
Chain of UniProt Q5U3C3 (Q5U3C3 whole entry, looked up): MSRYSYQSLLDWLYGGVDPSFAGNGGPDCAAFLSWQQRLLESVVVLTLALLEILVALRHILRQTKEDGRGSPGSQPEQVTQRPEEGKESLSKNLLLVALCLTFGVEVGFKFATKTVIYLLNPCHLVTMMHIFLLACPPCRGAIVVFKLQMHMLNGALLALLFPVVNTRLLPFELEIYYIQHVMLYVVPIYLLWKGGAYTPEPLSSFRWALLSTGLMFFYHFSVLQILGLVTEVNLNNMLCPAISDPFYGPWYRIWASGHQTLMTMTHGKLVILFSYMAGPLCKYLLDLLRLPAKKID
inactive: [1] 0.288 | [3] 0.05 | [10] -0.047 | Nexturastat A -0.142 | vemurafenib -0.083 | [4] 0.078 | [11] -0.305 | givinostat -0.038 | barasertib -0.095 | [5] -0.01 | volasertib -0.145 | [13] -0.01 | epoxomicin 0.082 | [12] 0.045 | [6] -0.053 | [7] 0.07 | rosiglitazone 0.135 | [8] -0.001 | [9] -0.021

WDR75 (UniProt Q8IWA0)
inactive: [2] 0.007 | [3] 0.043 | [10] -0.053 | Nexturastat A 0.395 | vemurafenib -0.126 | [4] -0.069 | [11] 0.107 | barasertib 0.025 | volasertib -0.153 | [13] -0.041 | epoxomicin -0.156 | [7] -0.073 | rosiglitazone -0.061 | [8] 0.166

UBE2D1 (UniProt P51668)
Chain of UniProt P51668 (P51668 whole entry, looked up): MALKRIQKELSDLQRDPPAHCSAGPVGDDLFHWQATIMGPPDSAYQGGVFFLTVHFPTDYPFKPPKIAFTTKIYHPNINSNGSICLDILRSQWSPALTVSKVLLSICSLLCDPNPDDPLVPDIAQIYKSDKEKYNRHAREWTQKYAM
inactive: [1] -0.08 | [2] 0.029 | [3] 0.021 | vemurafenib 0.156 | [4] 0.097 | [11] -0.004 | givinostat -0.035 | barasertib 0.047 | [5] -0.123 | [13] -0.024 | [12] 0.037 | [6] -0.045 | [7] 0.017 | rosiglitazone 0.099 | [8] -0.109 | [9] -0.095
active: volasertib -0.333

TOM1 (UniProt O60784)
Chain of UniProt O60784 (O60784 whole entry, looked up): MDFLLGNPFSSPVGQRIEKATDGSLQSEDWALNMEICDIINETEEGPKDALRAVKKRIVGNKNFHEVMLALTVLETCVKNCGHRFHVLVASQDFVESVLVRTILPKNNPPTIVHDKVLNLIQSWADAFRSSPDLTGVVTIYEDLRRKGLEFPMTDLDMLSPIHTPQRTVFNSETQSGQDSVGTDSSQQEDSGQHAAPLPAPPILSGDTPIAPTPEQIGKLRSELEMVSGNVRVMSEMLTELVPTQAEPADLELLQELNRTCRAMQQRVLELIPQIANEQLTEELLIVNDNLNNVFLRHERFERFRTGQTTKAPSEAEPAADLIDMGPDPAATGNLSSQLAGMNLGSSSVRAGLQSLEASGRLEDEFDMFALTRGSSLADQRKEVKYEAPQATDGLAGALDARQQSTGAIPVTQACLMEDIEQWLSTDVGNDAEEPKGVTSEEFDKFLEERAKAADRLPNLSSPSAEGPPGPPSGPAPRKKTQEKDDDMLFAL
inactive: [1] 0.058 | [10] -0.022 | [11] -0.015 | givinostat -0.09 | barasertib -0.039 | epoxomicin 0.094 | [12] 0.035 | [6] -0.072 | rosiglitazone 0.019
active: Nexturastat A 0.504 | [9] -0.664

TMEM184C (UniProt Q9NVA4)
active: [9] -0.492
inactive: [1] -0.07 | [2] 0.028 | [10] 0.028 | Nexturastat A -0.02 | vemurafenib 0.024 | [11] -0.028 | barasertib 0.055 | [5] -0.03 | [13] 0.033 | epoxomicin 0.087 | [6] 0.08 | [7] -0.013 | rosiglitazone 0.088 | [8] -0.237

WARS1 (UniProt G3V339)
inactive: Nexturastat A 0.188 | epoxomicin -0.238

WARS1 (UniProt G3V3P2)
inactive: [1] -0.055 | barasertib -0.255 | rosiglitazone 1.27
